Each structure is given as a SMILES string. Activity calls are given as the source filed them.

Assay [1] can be described thus: E. coli DRC41 culture turbidity changes, primary screen, E. coli filamentation inducer project, strain DRC41, OD650, 48 h (AID 1152).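 Note: E. coli MC1000 strain DRC41 lacking acrAB efflux pump and sulA.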 Particulars: E. coli DRC41 (acrAB sulA), higher = more signal, called active from +8 up or from −8 down.
Assay [2] is described as follows: small-molecule binders of probe aLefty1, primary screen, biochemical, small-molecule microarray, 635/667 nm fluorescence (AID 1153).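 Note: score merges spot fluorescence with signal-to-noise ratio from the scanned slide images.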 The settings on record: higher = more signal.
Assay [3] in a line: PSAC antagonists in infected red cells, primary screen, cell-based, P. falciparum Indochina, OD700, 1 h (AID 1154). The settings on record: P. falciparum Indochina infected RBC osmotic lysis, higher = more signal, called active from +8 up or from −8 down.
A short description of assay [4]: PSAC antagonists in infected red cells, primary screen, cell-based, P. falciparum Indochina, OD700, 2 h (AID 1155).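 Note: lysis reports solute entry through the parasite surface anion channel PSAC; channel blockers reduce lysis of infected cells.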 Particulars: P. falciparum Indochina infected erythrocytes, osmotic lysis OD700; higher = more signal, called active from +8 up or from −8 down.
A short description of assay [5]: osmotic lysis modulators in infected erythrocytes, primary screen, PSAC antagonist project, cell-based, P. falciparum Indochina, OD700, 3 h (AID 1156). The settings on record: higher = more signal, called active from +8 up or from −8 down.
Assay [6] can be described thus: PSAC antagonists in infected red cells, primary screen, cell-based, P. falciparum Indochina, OD700, 18 h (AID 1157). Particulars: P. falciparum Indochina infected erythrocytes, osmotic lysis OD700, 18 h; higher = more signal, called active from +8 up or from −8 down.
The nature of assay [7]: modulators of S6 phosphorylation in cells, primary screen, cell-based, A549, cytoblot, luminescence, serum-stimulated (AID 1158).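 Note: serum-stimulated A549 lung adenocarcinoma cells; signal is phosphorylated S6 detected by cytoblot immunostaining with HRP secondary.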 Particulars: A549 phospho-S6 cytoblot, 5 h, higher = more signal.
Assay [8] addresses NADPH oxidase 2 (Homo sapiens) (UniProt P04839). As to the kind of experiment: NOX2-dependent H2O2 signal modulators, primary screen, NOX inhibitor project, cell-based, HEK293-NOX2, PMA-stimulated, Amplex Red fluorescence (AID 1159). Note: test concentration not given here. The settings on record: 45 min, higher = more signal, called active from +8 up or from −8 down.
Assay [9] deals with NADPH oxidase 4 (Homo sapiens) (UniProt Q9NPH5). Description: NOX4-dependent H2O2 signal modulators, primary screen, NOX inhibitor project, cell-based, HEK293-NOX4, tetracycline-induced, Amplex Red fluorescence (AID 1160). The settings on record: 45 min, higher = more signal, called active from +8 up or from −8 down.
Sequence of NADPH oxidase 4 (Homo sapiens) (Q9NPH5 whole entry, looked up): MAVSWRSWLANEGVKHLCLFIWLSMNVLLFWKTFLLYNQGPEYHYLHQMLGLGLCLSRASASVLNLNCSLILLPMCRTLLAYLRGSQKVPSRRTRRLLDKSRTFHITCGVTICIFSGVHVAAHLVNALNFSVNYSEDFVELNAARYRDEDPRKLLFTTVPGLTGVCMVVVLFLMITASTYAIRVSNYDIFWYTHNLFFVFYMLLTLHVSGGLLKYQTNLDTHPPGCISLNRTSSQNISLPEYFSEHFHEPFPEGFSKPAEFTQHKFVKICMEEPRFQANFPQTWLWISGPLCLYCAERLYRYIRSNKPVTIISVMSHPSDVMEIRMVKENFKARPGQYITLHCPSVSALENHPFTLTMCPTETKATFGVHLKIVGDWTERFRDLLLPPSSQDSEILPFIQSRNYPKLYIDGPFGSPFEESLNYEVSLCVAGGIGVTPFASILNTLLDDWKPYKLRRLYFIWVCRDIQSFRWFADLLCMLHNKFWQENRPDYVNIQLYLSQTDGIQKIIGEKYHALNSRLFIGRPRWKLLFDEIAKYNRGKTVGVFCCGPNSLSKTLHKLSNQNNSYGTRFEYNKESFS
Assay [10] concerns the target NADPH oxidase 5 (Homo sapiens) (UniProt Q96PH1). As to the kind of experiment: NOX5-dependent H2O2 signal modulators, primary screen, NOX inhibitor project, cell-based, HEK293-NOX5, Amplex Red fluorescence (AID 1161). The settings on record: HEK293-NOX5, ionomycin, 45 min, higher = more signal.
Assay [11] is described as follows: A549 cell viability effects, profiling panel, calcein-AM fluorescence, 48 h, basal (AID 1162). Note: test concentration not given here. The settings on record: higher = more signal.
A short description of assay [12]: adipocyte viability effects, profiling panel, cell-based, 3T3-L1 adipocytes, calcein-AM fluorescence, 48 h, basal (AID 1163). Note: test concentration not given here. The settings on record: 3T3-L1 adipocytes viability, higher = more signal.
The nature of assay [13]: HepG2 cell viability effects, profiling panel, calcein-AM fluorescence, 48 h, basal (AID 1164). Note: test concentration not given here. The settings on record: higher = more signal.
Assay [14] can be described thus: MM1S cell viability effects, profiling panel, calcein-AM fluorescence, 48 h, basal (AID 1165).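 Note: viability of MM1S multiple myeloma cells under basal unstimulated conditions; test concentration not given here.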 The settings on record: higher = more signal.
Assay [15] can be described thus: basal RPMI8226 viability, no added stimulus, profiling panel, cell-based, calcein-AM fluorescence, 48 h, PK04 Diversity Set (AID 1166).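 Note: cells grown under basal conditions without added stimulus; test concentration not given here.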 Particulars: RPMI8226 myeloma viability, higher = more signal.
Assay [16] is described as follows: basal HepG2 mitochondrial membrane potential changes, profiling panel, cell-based, JC-1 fluorescence, 24 h, 100 nL compound (AID 1167). Note: test concentration not given here. Particulars: higher = more signal.
Assay [17] can be described thus: basal 3T3-L1 adipocyte mitochondrial potential changes, profiling panel, cell-based, JC-1 fluorescence, 3T3-L1 adipocytes, 24 h, 100 nL compound (AID 1168). Note: test concentration not given here. The settings on record: JC-1 mitochondrial fluorescence, higher = more signal, called active from +8 up or from −8 down.
Assay [18] is described as follows: basal RPMI8226 mitochondrial membrane potential changes, profiling panel, cell-based, JC-1 fluorescence, 24 h, 100 nL compound (AID 1169). Note: test concentration not given here. Particulars: RPMI8226 myeloma, JC-1 mitochondrial potential fluorescence, higher = more signal.
Assay [19] can be described thus: basal MM1S mitochondrial membrane potential changes, profiling panel, cell-based, JC-1 fluorescence, 24 h, 100 nL compound (AID 1170). Note: test concentration not given here. Particulars: higher = more signal.
Assay [20] in a line: A549 lung cancer cell viability effects, profiling panel, resazurin fluorescence, 24 h, PK04 Diversity Set (AID 1171). Note: test concentration not given here. Particulars: higher = more signal, called active from +8 up or from −8 down.

Sequence of NADPH oxidase 5 (Homo sapiens) (Q96PH1 whole entry, looked up): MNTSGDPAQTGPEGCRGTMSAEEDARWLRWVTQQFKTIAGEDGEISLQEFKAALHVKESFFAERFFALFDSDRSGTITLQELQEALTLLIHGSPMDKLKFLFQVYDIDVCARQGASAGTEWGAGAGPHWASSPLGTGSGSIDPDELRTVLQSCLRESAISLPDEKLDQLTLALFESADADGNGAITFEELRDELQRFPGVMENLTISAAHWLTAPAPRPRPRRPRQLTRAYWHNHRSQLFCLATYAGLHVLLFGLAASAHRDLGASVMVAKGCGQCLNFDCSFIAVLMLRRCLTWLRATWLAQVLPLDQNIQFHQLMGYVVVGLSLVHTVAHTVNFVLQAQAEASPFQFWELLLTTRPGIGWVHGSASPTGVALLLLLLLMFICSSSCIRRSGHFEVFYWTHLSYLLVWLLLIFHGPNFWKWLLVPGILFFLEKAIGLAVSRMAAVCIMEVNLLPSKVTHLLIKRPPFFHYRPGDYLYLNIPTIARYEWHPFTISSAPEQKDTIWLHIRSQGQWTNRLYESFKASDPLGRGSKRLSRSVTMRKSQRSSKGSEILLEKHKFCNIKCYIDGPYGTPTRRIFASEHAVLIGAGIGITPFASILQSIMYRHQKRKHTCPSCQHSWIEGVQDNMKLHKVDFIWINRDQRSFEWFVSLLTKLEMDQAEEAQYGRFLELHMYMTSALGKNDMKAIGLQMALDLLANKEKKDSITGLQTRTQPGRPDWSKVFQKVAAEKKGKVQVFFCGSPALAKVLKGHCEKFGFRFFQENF
Sequence of NADPH oxidase 2 (Homo sapiens) (P04839 whole entry, looked up): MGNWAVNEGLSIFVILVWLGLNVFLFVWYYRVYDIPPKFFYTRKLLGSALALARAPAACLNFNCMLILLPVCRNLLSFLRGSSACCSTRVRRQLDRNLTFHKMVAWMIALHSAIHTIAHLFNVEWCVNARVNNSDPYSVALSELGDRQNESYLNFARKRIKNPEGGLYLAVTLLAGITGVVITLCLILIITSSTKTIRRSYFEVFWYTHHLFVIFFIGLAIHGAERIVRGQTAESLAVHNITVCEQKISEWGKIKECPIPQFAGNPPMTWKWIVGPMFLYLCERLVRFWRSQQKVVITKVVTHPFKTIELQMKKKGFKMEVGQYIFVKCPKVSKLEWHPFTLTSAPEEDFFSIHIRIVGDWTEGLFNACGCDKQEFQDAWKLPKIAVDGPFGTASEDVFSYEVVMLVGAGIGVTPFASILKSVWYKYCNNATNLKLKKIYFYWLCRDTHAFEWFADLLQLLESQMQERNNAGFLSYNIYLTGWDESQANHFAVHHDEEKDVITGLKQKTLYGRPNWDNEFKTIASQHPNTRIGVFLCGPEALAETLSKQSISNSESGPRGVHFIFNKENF

Take `COC(=O)[C@@]1(Cc2ccc(OC)cc2)[C@H]2c3cc(C(=O)N4CCCC4)n(CCc4c[nH]c5cc(F)ccc45)c3C[C@H]2CN1C(=O)c1ccccc1`: the z-score in assay [1] is -0.429 (inactive); in assay [3], 3.07 (inactive); in assay [4] it was 0.676 (inactive); in assay [5], 0.745 (inactive); in [6] it was 1.06 (inactive); in assay [7], -0.174. Moreover, the z-score in assay [8] is 0.438 (inactive); in assay [9], 0.0193 (inactive); in assay [10], -0.293; in [11] it was 0.866; in assay [12], -0.124; in assay [13] it was 0.172. The z-score in [14] was -1.08; in assay [15], -0.758; in [16], -0.37; in assay [17], 0.492 (inactive); in assay [18], -0.304; in [19], -0.662. Besides, the z-score in assay [20] is 0.313 (inactive). The same compound yielded a composite z-score in assay [2] of 1.27.
Regarding `O=C1C2C=CC(C(O)c3ccc(F)cc3)N(Nc3ccccc3)C2C(=O)N1c1ccccc1` (stereo not given), the z-score is -0.789 (inactive) in assay [1]; 10.2 (active) in [3]; 2.02 (inactive) in assay [4]; 0.0089 (inactive) in [5]; 1.24 (inactive) in [6]; -0.931 in [7]. In addition, the z-score in assay [8] was -1.77 (inactive); in [9] it was -3.42 (inactive); in [10], -1.96; in assay [11] it was 0.257; in [12] it was -1.66; in assay [13], -0.114. In addition, the z-score in assay [14] is 0.561; in assay [15], -0.149; in assay [16] it was -1.58; in [17], -0.0708 (inactive); in assay [18], -0.0118; in assay [19] it was -1.01. The z-score in assay [20] was -0.111 (inactive). Moreover, the composite z-score in assay [2] stood at 0.374.
Regarding `CC(C)N1C(=O)c2ccccc2[C@@H](C(=O)NCCCN(C)C)[C@@H]1c1ccc(CO)cc1`, the z-score in assay [1] was -0.534 (inactive); in assay [3], 2.45 (inactive); in assay [4], -0.0098 (inactive); in assay [5] it was 2.5 (inactive); in assay [6], 0.181 (inactive); in assay [7] it was -0.0692. The z-score in assay [8] was 1.08 (inactive); in assay [9], -0.858 (inactive); in assay [10], -1.54; in assay [11], 0.177; in assay [12], 1.46; in assay [13], 0.0397. The z-score in assay [14] was 0.551; in [15], -0.981; in assay [16] it was 1.09; in assay [17] it was -0.205 (inactive); in [18], 0.75; in assay [19] it was 0.499. Also, the z-score in assay [20] is -0.565 (inactive). The same compound registered a composite z-score in assay [2] of 1.17.
`Cc1ccc(F)cc1S(=O)(=O)N[C@@H]1CCN(Cc2ccc(-c3ccccc3)cc2)C1`: the z-score was -19.4 (active) in assay [1]; 13 (active) in assay [3]; 2.34 (inactive) in assay [4]; 0.349 (inactive) in assay [5]; 1.41 (inactive) in assay [6]; -0.275 in assay [7]. In addition, the z-score in assay [8] was 0.335 (inactive); in assay [9] it was -1.62 (inactive); in assay [10], -1.57; in assay [11], -1.8; in assay [12], -1.3; in assay [13], -4.73. The z-score in [14] is -3.15; in assay [15] it was -4.09; in assay [16], -1.82; in assay [17] it was -0.516 (inactive); in [18], -0.69; in assay [19], -2.99. For the same compound, the z-score in assay [20] was -0.464 (inactive). This compound also showed a composite z-score in [2] of 0.121.
Consider `COC(=O)[C@@]1(Cc2ccc(F)cc2)[C@H]2c3cc(C(=O)N(C)C)n(CCc4ccccn4)c3C[C@H]2CN1C(=O)c1ccccc1`, for which the z-score in assay [1] was -0.815 (inactive); in assay [3], 1.81 (inactive); in assay [4] it was -0.0235 (inactive); in [5] it was 0.892 (inactive); in assay [6], -1.66 (inactive); in [7], 0.402. The z-score in assay [8] was 0.831 (inactive); in assay [9] it was 1.03 (inactive); in assay [10] it was 0.234; in assay [11], -0.619; in [12], 0.698; in assay [13], -1.39. For the same compound, the z-score in assay [14] was 0.0635; in [15], -0.722; in assay [16], -0.0662; in [17] it was -0.539 (inactive); in assay [18], -0.153; in [19], 0.95. In addition, in [20], the z-score was 0.429 (inactive). Also, the composite z-score in assay [2] came to 1.01.
In the case of `CCCCC(CC)C(O)C1C=CC2C(=O)N(c3ccccc3)C(=O)C2N1Nc1ccccc1` (stereo not given), the z-score in [1] was -1.61 (inactive); in assay [3], 1.1 (inactive); in assay [4] it was -0.627 (inactive); in [5] it was 2.18 (inactive); in assay [6] it was -1.72 (inactive); in [7], 1.14. In addition, the z-score is -2.98 (inactive) in assay [8]; -5.21 (inactive) in [9]; -5.76 in assay [10]; -0.5 in assay [11]; 0.0749 in [12]; -0.315 in [13]. For the same compound, the z-score is -0.137 in [14]; -0.841 in [15]; -2.35 in assay [16]; 0.633 (inactive) in [17]; -0.48 in assay [18]; 0.00945 in [19]. The z-score in assay [20] is -0.885 (inactive). The composite z-score in assay [2] is 0.448.
`CCC(CC)C(O)C1C=CC2C(=O)N(c3ccccc3)C(=O)C2N1Nc1ccc(C#N)cc1` (stereo not given): the z-score in assay [1] was -0.35 (inactive); in assay [3] it was 15.4 (active); in assay [4], 2.91 (inactive); in [5], 3.47 (inactive); in assay [6], 1.51 (inactive); in assay [7], -1.11. Also, the z-score was -1.49 (inactive) in [8]; -3.45 (inactive) in [9]; -3.2 in [10]; 0.313 in assay [11]; -0.534 in assay [12]; -0.136 in [13]. Besides, the z-score in assay [14] is 0.436; in [15], -0.452; in [16], -1.03; in assay [17], -1.29 (inactive); in [18], -0.659; in assay [19], -0.0284. The z-score in assay [20] is 0.158 (inactive). The composite z-score in assay [2] was 0.675.
As to `CC(C)c1ccc(NN2C(C(O)c3cccc(O)c3)C=CC3C(=O)N(c4ccccc4)C(=O)C32)cc1` (stereo not given), the z-score was -0.833 (inactive) in assay [1]; 8.05 (active) in assay [3]; 1.14 (inactive) in [4]; 1.5 (inactive) in [5]; 1.64 (inactive) in assay [6]; -0.83 in assay [7]. Also, the z-score in [8] was -2.01 (inactive); in assay [9], -5.51 (inactive); in [10], -4.13; in assay [11], -1.09; in [12], -0.35; in assay [13], -0.753. The z-score was -0.26 in [14]; -0.237 in assay [15]; -1.85 in assay [16]; -0.948 (inactive) in assay [17]; -0.554 in assay [18]; -0.749 in [19]. In addition, in [20], the z-score was 0.403 (inactive). This compound also gave a composite z-score in [2] of 0.0523.
As to `C=CCC(OC(C)=O)[C@@H]1[C@@H](N(Cc2ccc(-c3ccccc3)cc2)C(=O)Cc2ccc(OC)cc2)c2cc(OCCCO)ccc2N1C(=O)c1ccc2ccccc2n1` (stereo not given in full), the z-score in [1] is 0.165 (inactive); in assay [3], 2.27 (inactive); in assay [4], 0.925 (inactive); in assay [5] it was -0.165 (inactive); in assay [6], 1.02 (inactive); in assay [7] it was 0.751. The z-score was -2.73 (inactive) in [8]; 1.41 (inactive) in [9]; 2.5 in assay [10]; -0.072 in assay [11]; 0.273 in [12]; 0.978 in assay [13]. For the same compound, the z-score in assay [14] is 0.0474; in assay [15] it was -0.295; in assay [16] it was 2.56; in assay [17], -0.269 (inactive); in assay [18], 0.651; in assay [19] it was 0.789. For the same compound, the z-score in assay [20] was 0.902 (inactive). For the same compound, the composite z-score in assay [2] was 0.167.

(Values after PubChem BioAssay.)
